The panel holds about 83,000 compounds, 20% with a hit somewhere; the sample as a whole holds those more often.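 Compound tested at a single concentration for 48 hours in 96-well plates; a percent growth value below 10 was scored as active.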 Unmarked numbers belong to inactive results. Active and inactive are the calls of the source.

The subject of the first assay is HOP-62 NSCLC. Briefly: NCI-60 one-dose screen, 48 h (100 = growth as untreated, 0 = no growth, -100 = all killed). As to conditions: 10 µM unless noted.
`CCCOc1ccc2nc(NC(=O)OC)[nH]c2c1`: the growth was 33.6%.

Take `NS(=O)(=O)c1ccc(CN=C2NC(=O)S/C2=C\c2ccc(Br)cc2)cc1`: the growth is 103%.

Take `N=C(N)c1ccc(-c2ccc(-c3ccc4ccccc4c3)s2)s1`: the growth was 86.8%.

With `COc1cc2nc(N3CCCC3)nc(Nc3ccccc3)c2cc1OC`, the growth is 16.3%.

On to `C#Cc1cccc(NC(=O)c2ccccc2NC(=O)C=C)c1`, for which the growth was 92.9% [8.25 µM].

With `C#CC(F)(F)[C@]1(O)CC[C@H]2[C@@H]3CCC4=CC(=O)CCC4=C3[C@@H](c3ccc(C(C)=O)cc3)C[C@@]21C`, the growth is 74.4%.

Take `Cc1ccc(NC(=O)/C=C/c2ccccc2)c(C(N)=O)c1`: the growth is 88.2%.

For `CCOc1cc2ncc(C#N)c(Nc3ccc(OCc4cccc(F)c4)c(Cl)c3)c2cc1NC(=O)CC1CCSS1` (stereo unspecified), the growth was 14.9%.

In the case of `CCOC(=O)c1c(C(=O)OCC)c2cc(-c3ccn4c(C(=O)c5ccccc5)c(C(=O)OCC)c(C(=O)OCC)c4c3)ccn2c1C(=O)c1ccccc1`, the growth was 97.4%.

Turning to `NC(=O)c1cc(Br)ccc1NC(=O)/C=C/c1ccccc1`, the growth was 99%.

For the compound `COC(=O)[C@@H]1CCCN1C(=O)[C@@H]1CCCN1C(=O)[C@H](Cc1ccccc1)NC(=S)Nc1cc(C(F)(F)F)cc(C(F)(F)F)c1`, the growth was 89.8%.

Take `COc1ccc(-c2cc(=O)c3c(OC)c4ccoc4cc3o2)cc1`: the growth is 108%.

With `NC(=NCCCC1(c2ccccc2)CCCC1)Nc1ccc(Cl)cc1`, the growth is 69.6%.

Regarding `COC(=O)c1ccc(Cn2cnc3c(N)ncnc32)cc1`, the growth is 97%.

For `Cc1ccc2oc(=O)cc(C3c4ccc([nH]4)C(c4cc(=O)oc5ccc(C)cc45)c4ccc([nH]4)C(c4cc(=O)oc5ccc(C)cc45)c4ccc([nH]4)C(c4cc(=O)oc5ccc(C)cc45)c4ccc3[nH]4)c2c1` (stereo unspecified), the growth is -68.2% (active).

`O=C1c2cccc3cccc(c23)C(=O)N1CCCCN1CCN(CCCCOc2ccc(-c3nc4ccc(N5CCOCC5)cc4[nH]3)cc2)CC1`: the growth is 98.3%.

With `Cn1cc(-c2nonc2-c2cn(C)c3ccc(F)cc23)c2cc(F)ccc21`, the growth was 45.6%.

Regarding `CCOC(=O)n1cc(-c2nonc2-c2cn(C)c3ncccc23)c2cc(F)ccc21`, the growth was 89.8%.

On to `C=CC(COC(c1ccccc1)(c1ccccc1)c1ccccc1)N(CC)CC` (stereo unspecified), for which the growth was 61.8%.

Turning to `COCCNc1ccc2c3c(cccc13)C(=O)N(CCN(C)C)C2=O`, the growth was 50.9%.

As for `O=C1CC(=NCC(=O)n2c(-c3ccccc3)nc3ccccc32)NN1`, the growth is 89%.

Turning to `CC/C=C\C[C@H]1C/C=C2/C(=O)C=C[C@H]2C/C=C\CCCC(=O)O1`, the growth was 22.5%.

`CCOC(=O)c1sc2nc(-c3cccc(OC)c3)nc(N3CCOCC3)c2c1C`: the growth was 110%.

In the case of `CC(=O)Nc1ccc(S(=O)(=O)Nc2cccc(-c3nc(-c4ccc(NC(=O)c5cccnc5)cc4Cl)no3)c2)cc1`, the growth is 34.9%.

Turning to `COc1nc2c(c(=O)n1C)CN(Cc1ccccc1)C=N2`, the growth was 94.2%.

Take `CCC(=O)c1ccc(Cl)s1`: the growth is 109%.

Turning to `O=S(=O)(Nc1ccc(I)cc1F)c1ccc(-c2cnc(C3CC3)o2)cc1`, the growth was 52.4%.

For the compound `Cc1ccccc1COc1ccc(-c2onc(C)c2-c2ccc(Cl)cc2)cc1`, the growth is 51.6%.

As to `O=C(/C=C/c1ccc(C(F)(F)F)cc1)Nc1ccc(C=C2c3ccccc3C(=O)c3ccccc32)cc1`, the growth is 78.8%.

Turning to `COc1cccc2c1C(=O)c1c(O)c3c(c(O)c1C2=O)C[C@](O)(C(=O)CO)C[C@H]3O[C@@H]1C[C@@H](NC(=O)CCCN(C)C2(c3ccc(F)cc3)CC3CCC2C3)[C@H](O)[C@@H](C)O1` (stereo partly specified), the growth was 58.5%.

As for `O=C(O)c1ccc(NC(=O)c2ccc(-c3cccc([N+](=O)[O-])c3)o2)cc1`, the growth was 103%.

For `O=c1cc(CSc2nnc(SCc3cc(=O)oc4c3ccc3ccccc34)o2)c2ccc3ccccc3c2o1`, the growth was 99.2%.

Regarding `O=C(COc1ccc(/C=C2\COc3ccccc3C2=O)cc1)Nc1nccs1`, the growth was 94.6%.

Take `NC(=NCCCOc1ccc(Cl)cc1)Nc1ccc(Cl)cc1`: the growth was 33.9%.

For `N#CN1CC[C@H](C(=O)Nc2cc3cc(C(N)=O)ccc3cn2)C1`, the growth is -27.1% (active).

With `N#CCCN=Nc1c(O)[nH]c2ccc(F)cc12`, the growth is 98.6%.

Turning to `Nc1nc2ncc(CCNc3ccc(C(=O)O)cc3)nc2c(=O)[nH]1`, the growth is 113%.

As to `COc1cccc(-c2nc3sccn3c2-c2ccnc(NCCNS(=O)(=O)c3ccc(F)cc3)c2)c1`, the growth was 43.7%.

The next assay deals with NCI-H460 lung. Described as above. The following applies: 10 µM unless noted.
As for `CCCOc1ccc2nc(NC(=O)OC)[nH]c2c1`, the growth was 3.52% (active).

With `NS(=O)(=O)c1ccc(CN=C2NC(=O)S/C2=C\c2ccc(Br)cc2)cc1`, the growth was 101%.

Regarding `N=C(N)c1ccc(-c2ccc(-c3ccc4ccccc4c3)s2)s1`, the growth is -70.4% (active).

For `COc1cc2nc(N3CCCC3)nc(Nc3ccccc3)c2cc1OC`, the growth was -42.1% (active).

As to `C#Cc1cccc(NC(=O)c2ccccc2NC(=O)C=C)c1`, the growth was 103% [8.25 µM].

For the compound `C#CC(F)(F)[C@]1(O)CC[C@H]2[C@@H]3CCC4=CC(=O)CCC4=C3[C@@H](c3ccc(C(C)=O)cc3)C[C@@]21C`, the growth is 97.4%.

In the case of `Cc1ccc(NC(=O)/C=C/c2ccccc2)c(C(N)=O)c1`, the growth was 10.5%.

For the compound `CCOc1cc2ncc(C#N)c(Nc3ccc(OCc4cccc(F)c4)c(Cl)c3)c2cc1NC(=O)CC1CCSS1` (stereo unspecified), the growth was -56.6% (active).

Regarding `CCOC(=O)c1c(C(=O)OCC)c2cc(-c3ccn4c(C(=O)c5ccccc5)c(C(=O)OCC)c(C(=O)OCC)c4c3)ccn2c1C(=O)c1ccccc1`, the growth is 98.3%.

In the case of `NC(=O)c1cc(Br)ccc1NC(=O)/C=C/c1ccccc1`, the growth is 17.1%.

Take `COC(=O)[C@@H]1CCCN1C(=O)[C@@H]1CCCN1C(=O)[C@H](Cc1ccccc1)NC(=S)Nc1cc(C(F)(F)F)cc(C(F)(F)F)c1`: the growth was 84.8%.

As to `COc1ccc(-c2cc(=O)c3c(OC)c4ccoc4cc3o2)cc1`, the growth is 73.7%.

For the compound `NC(=NCCCC1(c2ccccc2)CCCC1)Nc1ccc(Cl)cc1`, the growth was -32.8% (active).

`COC(=O)c1ccc(Cn2cnc3c(N)ncnc32)cc1`: the growth was 115%.

With `Cc1ccc2oc(=O)cc(C3c4ccc([nH]4)C(c4cc(=O)oc5ccc(C)cc45)c4ccc([nH]4)C(c4cc(=O)oc5ccc(C)cc45)c4ccc([nH]4)C(c4cc(=O)oc5ccc(C)cc45)c4ccc3[nH]4)c2c1` (stereo unspecified), the growth was -66.4% (active).

With `O=C1c2cccc3cccc(c23)C(=O)N1CCCCN1CCN(CCCCOc2ccc(-c3nc4ccc(N5CCOCC5)cc4[nH]3)cc2)CC1`, the growth was 75%.

Turning to `Cn1cc(-c2nonc2-c2cn(C)c3ccc(F)cc23)c2cc(F)ccc21`, the growth is 49.9%.

As for `CCOC(=O)n1cc(-c2nonc2-c2cn(C)c3ncccc23)c2cc(F)ccc21`, the growth is 92.1%.

Consider `C=CC(COC(c1ccccc1)(c1ccccc1)c1ccccc1)N(CC)CC` (stereo unspecified), for which the growth was 58.1%.

With `COCCNc1ccc2c3c(cccc13)C(=O)N(CCN(C)C)C2=O`, the growth was -21.9% (active).

Take `O=C1CC(=NCC(=O)n2c(-c3ccccc3)nc3ccccc32)NN1`: the growth is 100%.

On to `CC/C=C\C[C@H]1C/C=C2/C(=O)C=C[C@H]2C/C=C\CCCC(=O)O1`, for which the growth was 27.4%.

In the case of `CCOC(=O)c1sc2nc(-c3cccc(OC)c3)nc(N3CCOCC3)c2c1C`, the growth was 101%.

With `CC(=O)Nc1ccc(S(=O)(=O)Nc2cccc(-c3nc(-c4ccc(NC(=O)c5cccnc5)cc4Cl)no3)c2)cc1`, the growth is 18%.

On to `COc1nc2c(c(=O)n1C)CN(Cc1ccccc1)C=N2`, for which the growth was 116%.

On to `CCC(=O)c1ccc(Cl)s1`, for which the growth was 99%.

For `O=S(=O)(Nc1ccc(I)cc1F)c1ccc(-c2cnc(C3CC3)o2)cc1`, the growth is 38.4%.

In the case of `Cc1ccccc1COc1ccc(-c2onc(C)c2-c2ccc(Cl)cc2)cc1`, the growth was 54.7%.

Turning to `O=C(/C=C/c1ccc(C(F)(F)F)cc1)Nc1ccc(C=C2c3ccccc3C(=O)c3ccccc32)cc1`, the growth was 62.3%.

Regarding `COc1cccc2c1C(=O)c1c(O)c3c(c(O)c1C2=O)C[C@](O)(C(=O)CO)C[C@H]3O[C@@H]1C[C@@H](NC(=O)CCCN(C)C2(c3ccc(F)cc3)CC3CCC2C3)[C@H](O)[C@@H](C)O1` (stereo partly specified), the growth was -86.8% (active).

`O=C(O)c1ccc(NC(=O)c2ccc(-c3cccc([N+](=O)[O-])c3)o2)cc1`: the growth is 102%.

Regarding `O=c1cc(CSc2nnc(SCc3cc(=O)oc4c3ccc3ccccc34)o2)c2ccc3ccccc3c2o1`, the growth is 104%.

With `O=C(COc1ccc(/C=C2\COc3ccccc3C2=O)cc1)Nc1nccs1`, the growth was 102%.

For `NC(=NCCCOc1ccc(Cl)cc1)Nc1ccc(Cl)cc1`, the growth was 48%.

As to `N#CN1CC[C@H](C(=O)Nc2cc3cc(C(N)=O)ccc3cn2)C1`, the growth is 6.93% (active).

`N#CCCN=Nc1c(O)[nH]c2ccc(F)cc12`: the growth was 101%.

Consider `Nc1nc2ncc(CCNc3ccc(C(=O)O)cc3)nc2c(=O)[nH]1`, for which the growth is 114%.

As to `COc1cccc(-c2nc3sccn3c2-c2ccnc(NCCNS(=O)(=O)c3ccc(F)cc3)c2)c1`, the growth is 21.4%.

(Values after PubChem BioAssay (NCI).)
